Experimental data reported in publication PMC5700166.

Target: GST-Hu-p50 (Homo sapiens, UniProt P19838 7-356)
Assay: protein-binding microarray (PBM); PBM: ~300 nM protein, 6 mM HEPES pH 7.8, 80 mM KCl, 0.5 mM EDTA, 0.5 mM EGTA, 6% glycerol, 35 ng/ul poly-dIdC, 1% milk, 1 h, room temperature; Ap Aiptasia and Nv Nematostella (sea anemones) / Co Capsaspora / Aq Amphimedon (sponge) / Dm Drosophila / Hu human; RHD is the Rel homology domain; high values mean tight binding
Conditions: dsDNA, one strand shown

Chain of GST-Hu-p50 (P19838 7-356): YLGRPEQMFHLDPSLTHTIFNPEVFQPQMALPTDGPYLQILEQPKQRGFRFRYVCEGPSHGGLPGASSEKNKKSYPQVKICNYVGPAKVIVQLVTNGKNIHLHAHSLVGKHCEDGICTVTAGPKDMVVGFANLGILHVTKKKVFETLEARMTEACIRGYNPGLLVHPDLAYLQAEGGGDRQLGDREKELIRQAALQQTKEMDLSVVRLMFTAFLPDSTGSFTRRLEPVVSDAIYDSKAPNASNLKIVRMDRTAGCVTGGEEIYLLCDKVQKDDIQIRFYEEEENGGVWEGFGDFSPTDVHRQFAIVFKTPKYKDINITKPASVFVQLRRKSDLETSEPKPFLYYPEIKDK

Sequence | binding signal [z-score]
CCGATTAACATCACCATTATAGGTGATGTTAATCGGGTCTTGATTCGCTTGACGCTGCTG | 1.68
CCGATTAACATCAGGGGAGATTATGATGTTAATCGGGTCTTGATTCGCTTGACGCTGCTG | 4.94
CCGATTAACATCACATACCCCCCTGATGTTAATCGGGTCTTGATTCGCTTGACGCTGCTG | 3.68
CCGATTAACATCAGGAATCACCCTGATGTTAATCGGGTCTTGATTCGCTTGACGCTGCTG | 3.31
CCGATTAACATCAGGAAAAAACCTGATGTTAATCGGGTCTTGATTCGCTTGACGCTGCTG | 2.63
CCGATTAACATCAACGTTTTCCCTGATGTTAATCGGGTCTTGATTCGCTTGACGCTGCTG | 3.09
CCGATTAACATCAGGGAAAAACCTGATGTTAATCGGGTCTTGATTCGCTTGACGCTGCTG | 4.95
CCGATTAACATCAGGAACACCCCTGATGTTAATCGGGTCTTGATTCGCTTGACGCTGCTG | 2.26
CCGATTAACATCATCTTTTTACTTGATGTTAATCGGGTCTTGATTCGCTTGACGCTGCTG | 1.01
CCGATTAACATCAGGGGAAGAAATGATGTTAATCGGGTCTTGATTCGCTTGACGCTGCTG | 5.16
CCGATTAACATCAATTTCCCGTATGATGTTAATCGGGTCTTGATTCGCTTGACGCTGCTG | 2.68
CCGATTAACATCAATGGAATTCCTGATGTTAATCGGGTCTTGATTCGCTTGACGCTGCTG | 1.48
CCGATTAACATCAGGGAAACTACTGATGTTAATCGGGTCTTGATTCGCTTGACGCTGCTG | 3.85
CCGATTAACATCAAGGGAAAAATTGATGTTAATCGGGTCTTGATTCGCTTGACGCTGCTG | 4.56
CCGATTAACATCAGGGGATACCCTGATGTTAATCGGGTCTTGATTCGCTTGACGCTGCTG | 5.1
CCGATTAACATCAAATTTCCAGGTGATGTTAATCGGGTCTTGATTCGCTTGACGCTGCTG | 1.2
CCGATTAACATCAGGGAAAAAAATGATGTTAATCGGGTCTTGATTCGCTTGACGCTGCTG | 4.58
CCGATTAACATCAGGGGATAATATGATGTTAATCGGGTCTTGATTCGCTTGACGCTGCTG | 4.49
CCGATTAACATCAACGGGTCCCTTGATGTTAATCGGGTCTTGATTCGCTTGACGCTGCTG | 1.31
CCGATTAACATCAGGGGAACTCATGATGTTAATCGGGTCTTGATTCGCTTGACGCTGCTG | 4.82
CCGATTAACATCAAGCCCCCCCATGATGTTAATCGGGTCTTGATTCGCTTGACGCTGCTG | 3.88
CCGATTAACATCAGGGGAAAGCATGATGTTAATCGGGTCTTGATTCGCTTGACGCTGCTG | 4.81
CCGATTAACATCAGGGGTATACCTGATGTTAATCGGGTCTTGATTCGCTTGACGCTGCTG | 1.99
CCGATTAACATCAACCTTTCCCCTGATGTTAATCGGGTCTTGATTCGCTTGACGCTGCTG | 4.06
CCGATTAACATCAGAAAATTTCCTGATGTTAATCGGGTCTTGATTCGCTTGACGCTGCTG | 1.69
